# Experimental data as given in PubChem BioAssay AID1159580 (chemical genetic matrix, 2015).
# Among all 5,500 compounds or so, about 2,000 (36%) were called active. About 18% were inconclusive and are not listed. The list shows a part of the results. A number with no mark means an inactive call. No stated cut-off is given here; in the data, active means normalized growth mostly below about 0.91 (no sharp cut-off); inconclusive means no clear call, values can overlap the other calls; inactive means mostly above about 0.92.
# Test: chemical genetic growth profiling, strain panel (AID 1159580);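 further: tested at 20 µM; growth read once vehicle control cultures reached saturation at 30 °C; 1 = growth at the plate median or of vehicle wells; lower values mean less growth of the strain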
# Conditions: growth OD
structure (smiles),measurement,setting,value
CN1C[C@H](C(=O)N[C@]2(C)O[C@@]3(O)[C@@H]4CCCN4C(=O)[C@H](Cc4ccccc4)N3C2=O)C[C@@H]2c3cccc4[nH]cc(c34)C[C@H]21,normalized growth,"S. cerevisiae deletion strains, locus YKL009W, strain mrt4, hits give low values",0.97
same,normalized growth,"S. cerevisiae deletion strains, locus YKL068W, hits give low values",0.989
same,normalized growth,"S. cerevisiae deletion strains, locus YKL085W, strain MDH1 (second series), hits give low values",0.987
same,normalized growth,"S. cerevisiae deletion strains, locus YKL085W, strain MDH1, hits give low values",0.987
same,normalized growth,"S. cerevisiae deletion strains, locus YKL160W, strain elf1, hits give low values",0.928
same,normalized growth,"S. cerevisiae deletion strains, locus YKL190W, strain CNB1, hits give low values",0.992
same,normalized growth,"S. cerevisiae deletion strains, locus YKR001C, strain vps1, hits give low values",1
same,normalized growth,"S. cerevisiae deletion strains, locus YKR026C, strain gcn3, hits give low values",0.996
same,normalized growth,"S. cerevisiae deletion strains, locus YKR091W, strain srl3, hits give low values",0.983
same,normalized growth,"S. cerevisiae deletion strains, locus YLL001W, strain dnm1, hits give low values",0.92
same,normalized growth,"S. cerevisiae deletion strains, locus YLL026W, hits give low values",0.988
same,normalized growth,"S. cerevisiae deletion strains, locus YLL041C, strain sdh2, hits give low values",0.997
same,normalized growth,"S. cerevisiae deletion strains, locus YLR027C, strain aat2, hits give low values",0.992
same,normalized growth,"S. cerevisiae deletion strains, locus YLR039C, strain RIC1, hits give low values",1.06
same,normalized growth,"S. cerevisiae deletion strains, locus YLR058C, strain SHM2, hits give low values",0.957
same,normalized growth,"S. cerevisiae deletion strains, locus YLR102C, strain apc9, hits give low values",0.974
same,normalized growth,"S. cerevisiae deletion strains, locus YLR113W, strain HOG1, hits give low values",1.07
same,normalized growth,"S. cerevisiae deletion strains, locus YLR221C, strain rsa3, hits give low values",0.997
same,normalized growth,"S. cerevisiae deletion strains, locus YLR258W, strain gsy2, hits give low values",1.01
same,normalized growth,"S. cerevisiae deletion strains, locus YLR262C, strain YPT6 (second series), hits give low values",0.973
same,normalized growth,"S. cerevisiae deletion strains, locus YLR262C, strain YPT6, hits give low values",1.06
same,normalized growth,"S. cerevisiae deletion strains, locus YLR268W, strain sec22, hits give low values",0.973
same,normalized growth,"S. cerevisiae deletion strains, locus YLR320W, strain mms22, hits give low values",0.969
same,normalized growth,"S. cerevisiae deletion strains, locus YLR330W, strain CHS5, hits give low values",0.984
same,normalized growth,"S. cerevisiae deletion strains, locus YLR342W, strain FKS1 (second series), hits give low values",0.906
same,normalized growth,"S. cerevisiae deletion strains, locus YLR342W, strain FKS1, hits give low values",1.01
same,normalized growth,"S. cerevisiae deletion strains, locus YLR357W, strain rsc2, hits give low values",0.957
same,normalized growth,"S. cerevisiae deletion strains, locus YLR370C, strain arc18, hits give low values",0.987
same,normalized growth,"S. cerevisiae deletion strains, locus YLR371W, strain rom2, hits give low values",0.974
same,normalized growth,"S. cerevisiae deletion strains, locus YLR384C, strain iki3, hits give low values",1.01
same,normalized growth,"S. cerevisiae deletion strains, locus YLR418C, strain cdc73, hits give low values",0.803 (active)
same,normalized growth,"S. cerevisiae deletion strains, locus YML016C, strain PPZ1, hits give low values",0.979
same,normalized growth,"S. cerevisiae deletion strains, locus YML032C, strain rad52, hits give low values",0.979
same,normalized growth,"S. cerevisiae deletion strains, locus YML120C, strain ndi1, hits give low values",0.95
same,normalized growth,"S. cerevisiae deletion strains, locus YML124C, strain tub3, hits give low values",0.982
same,normalized growth,"S. cerevisiae deletion strains, locus YMR058W, strain fet3, hits give low values",0.965
same,normalized growth,"S. cerevisiae deletion strains, locus YMR078C, strain ctf18, hits give low values",0.963
same,normalized growth,"S. cerevisiae deletion strains, locus YMR125W, strain sto1, hits give low values",0.921
same,normalized growth,"S. cerevisiae deletion strains, locus YMR129W, hits give low values",0.989
same,normalized growth,"S. cerevisiae deletion strains, locus YMR205C, strain PFK2, hits give low values",0.946
same,normalized growth,"S. cerevisiae deletion strains, locus YMR223W, strain ubp8, hits give low values",0.941
same,normalized growth,"S. cerevisiae deletion strains, locus YMR231W, strain pep5, hits give low values",1.01
same,normalized growth,"S. cerevisiae deletion strains, locus YMR263W, strain SAP30, hits give low values",0.959
same,normalized growth,"S. cerevisiae deletion strains, locus YMR307W, strain GAS1, hits give low values",0.821
same,normalized growth,"S. cerevisiae deletion strains, locus YNL067W, strain RPL9B, hits give low values",0.961
same,normalized growth,"S. cerevisiae deletion strains, locus YNL071W, strain lat1, hits give low values",0.994
same,normalized growth,"S. cerevisiae deletion strains, locus YNL128W, strain TEP1, hits give low values",0.96
same,normalized growth,"S. cerevisiae deletion strains, locus YNL153C, strain GIM3, hits give low values",0.965
same,normalized growth,"S. cerevisiae deletion strains, locus YNL183C, strain NPR1, hits give low values",0.98
same,normalized growth,"S. cerevisiae deletion strains, locus YNL209W, strain ssb2, hits give low values",0.981
same,normalized growth,"S. cerevisiae deletion strains, locus YNL233W, strain BNI4, hits give low values",0.933
same,normalized growth,"S. cerevisiae deletion strains, locus YNL248C, strain rpa49, hits give low values",0.933
same,normalized growth,"S. cerevisiae deletion strains, locus YNL250W, strain rad50, hits give low values",0.984
same,normalized growth,"S. cerevisiae deletion strains, locus YNL271C, strain bni1, hits give low values",0.974
same,normalized growth,"S. cerevisiae deletion strains, locus YNL298W, strain CLA4, hits give low values",0.985
same,normalized growth,"S. cerevisiae deletion strains, locus YNL307C, strain MCK1, hits give low values",0.967
same,normalized growth,"S. cerevisiae deletion strains, locus YNL322C, strain KRE1 (second series), hits give low values",0.989
same,normalized growth,"S. cerevisiae deletion strains, locus YNL322C, strain KRE1, hits give low values",0.996
same,normalized growth,"S. cerevisiae deletion strains, locus YNR049C, strain mso1, hits give low values",0.983
same,normalized growth,"S. cerevisiae deletion strains, locus YNR052C, strain pop2, hits give low values",0.972
same,normalized growth,"S. cerevisiae deletion strains, locus YOL006C, strain TOP1, hits give low values",0.79
same,normalized growth,"S. cerevisiae deletion strains, locus YOL012C, strain htz1",0.956
same,normalized growth,"S. cerevisiae deletion strains, locus YOL147C, strain pex11, hits give low values",0.975
same,normalized growth,"S. cerevisiae deletion strains, locus YOR001W, strain rrp6, hits give low values",1.05
same,normalized growth,"S. cerevisiae deletion strains, locus YOR061W, strain CKA2, hits give low values",0.986
same,normalized growth,"S. cerevisiae deletion strains, locus YOR069W, strain VPS5, hits give low values",0.989
same,normalized growth,"S. cerevisiae deletion strains, locus YOR070C, strain gyp1, hits give low values",1
same,normalized growth,"S. cerevisiae deletion strains, locus YOR080W, strain dia2, hits give low values",0.996
same,normalized growth,"S. cerevisiae deletion strains, locus YOR083W, strain WHI5, hits give low values",0.931
same,normalized growth,"S. cerevisiae deletion strains, locus YOR106W, strain vam3, hits give low values",0.914
same,normalized growth,"S. cerevisiae deletion strains, locus YOR136W, strain idh2, hits give low values",0.977
same,normalized growth,"S. cerevisiae deletion strains, locus YOR144C, strain elg1, hits give low values",0.985
same,normalized growth,"S. cerevisiae deletion strains, locus YOR184W, strain ser1, hits give low values",0.943
same,normalized growth,"S. cerevisiae deletion strains, locus YOR231W, strain MKK1, hits give low values",1.05
same,normalized growth,"S. cerevisiae deletion strains, locus YOR265W, strain rbl2, hits give low values",0.994
same,normalized growth,"S. cerevisiae deletion strains, locus YOR270C, strain vph1, hits give low values",0.909
same,normalized growth,"S. cerevisiae deletion strains, locus YOR290C, strain snf2, hits give low values",0.962
same,normalized growth,"S. cerevisiae deletion strains, locus YOR316C, strain cot1, hits give low values",0.971
same,normalized growth,"S. cerevisiae deletion strains, locus YPL051W, strain arl3, hits give low values",0.992
same,normalized growth,"S. cerevisiae deletion strains, locus YPL055C, strain LGE1, hits give low values",0.91
same,normalized growth,"S. cerevisiae deletion strains, locus YPL078C, strain atp4, hits give low values",0.926
same,normalized growth,"S. cerevisiae deletion strains, locus YPL106C, strain sse1, hits give low values",0.967
same,normalized growth,"S. cerevisiae deletion strains, locus YPL240C, strain hsp82, hits give low values",0.989
same,normalized growth,"S. cerevisiae deletion strains, locus YPL241C, strain CIN2, hits give low values",0.993
same,normalized growth,"S. cerevisiae deletion strains, locus YPL256C, strain CLN2, hits give low values",1.03
same,normalized growth,"S. cerevisiae deletion strains, locus YPR119W, strain clb2, hits give low values",0.967
same,normalized growth,"S. cerevisiae deletion strains, locus YPR141C, strain kar3, hits give low values",0.968
same,normalized growth,"S. cerevisiae deletion strains, locus YPR163C, strain tif3, hits give low values",0.989
same,normalized growth,"S. cerevisiae deletion strains, locus YPR167C, strain met16, hits give low values",0.969
same,normalized growth,"S. cerevisiae deletion strains, strain wtn01, hits give low values",0.965
same,normalized growth,"S. cerevisiae strains, strain wild type, hits give low values",0.986
